# PubChem BioAssay AID1159524 (National Center for Advancing Translational Sciences (NCATS), 2015)
# In all, about 410,000 compounds went through this assay and about 5,100 (1.2%) were called active. About 8% were inconclusive and are not listed. For the sample, actives were picked, then their nearest neighbours and some compounds at random. Unmarked numbers belong to inactive results. Calls follow the shape of the full dose curve; tested in HEK293T cells.
# Test: High Throughput Screening for Foot and Mouth Disease Virus Antivirals; also: read-out not given here; nearly all actives have a fitted effect of over 45% in size
# Conditions: FMDV antiviral cell-based qHTS; series mostly up to 57.9 µM; activity change, negative = inhibition: at the top concentration
# % is scaled to controls: 0 for no effect and ±100 for the full control effect; potency is read from the fitted curve at half-maximal effect.
SMILES,"activity change, negative = inhibition [%]",Potency
Cc1cc(Nc2cccc(C(F)(F)F)c2)nc2ccc(NC(=O)c3ccc(=O)[nH]c3)cc12,-8.82,
Cc1cccc(C2CC(=O)Oc3c2c(=O)n(C)c2ccccc32)c1 (stereo unspecified),2.33,
CCCCn1c(SCc2ncc(-c3ccccc3)o2)nc2cc(S(N)(=O)=O)ccc21,,28.2 µM (active)
CSc1ccc(C2C(C(=O)Nc3ccccc3)=C(C)Nc3nc4ccccc4n32)cc1 (stereo unspecified),-22,
O=S(=O)(c1cccc(-c2nnc3n2CCCCC3)c1)N1CCOCC1,30.2,
O=C(COc1nc2ccccc2nc1N1CCOCC1)NCC(F)(F)F,-17.8,
O=C(CCN1Cc2ccccc2OC(c2ccccc2)C1)N[C@@H]1CS(=O)(=O)C[C@H]1O (stereo partly specified),4.7,
CCc1ccc(CNC(=O)c2ccc(CS(=O)c3ccc(Br)cc3)o2)cc1 (stereo unspecified),2.27,
C#CCN(C[C@@H]1[C@@H](OC(=O)NC2CC2)[C@@H](OC(=O)NC2CC2)Cn2c(=O)ccc(=O)n21)S(=O)(=O)c1ccc(C)cc1,,20 µM (active)
c1ccc(CN2CC[C@@]3(CCCNC3)C2)cc1,-12.5,
O=C(OCc1ccccc1F)c1ccc2c(c1)OCCO2,44.5,
COc1ccccc1-c1cc(C(F)(F)F)nc(S(=O)(=O)CCCC(=O)Nc2cc(C)ccc2O)n1,-17.4,
COc1cc(C2c3c(oc4ccccc4c3=O)C(=O)N2c2nc(C)c(C)s2)ccc1O (stereo unspecified),-11.5,
OC[C@@H]1CN(Cc2ccncc2)C[C@H](n2cnc3c(N4CCN(c5ccccc5)CC4)ncnc32)O1,,12.6 µM (active)
CNc1cc(-c2c(C)noc2C)ncn1,-0.693,
C=C(C)C1CC=C(CO)CC1 (stereo unspecified),-0.494,
CCCS(=O)(=O)N1CCC(C(=O)NCCCN(C)Cc2ccccc2)CC1,,28.2 µM (active)
O=C(O)CC(SCC(=O)Nc1ccc(Br)cc1)C(=O)O (stereo unspecified),-8.01,
O=C(CCl)N(Cc1cccc([N+](=O)[O-])c1)c1cccc(Cl)c1,,28.2 µM (active)
CC(c1cccnc1)N(CCN(C)C)C(=O)Nc1ccc(Cl)c(Cl)c1 (stereo unspecified),-16.7,
Cc1ccc(-c2ccnc(-n3ncc(C(=O)N(C)Cc4cccc5ncccc45)c3C3CC3)n2)o1,-0.786,
O=C(Nc1ccccc1Cl)/C(Cl)=C(\Cl)S(=O)c1ccccc1 (stereo unspecified),,7.08 µM (active)
CC1=C/C(=N\OS(=O)(=O)c2ccccc2)C=CC1=O,,15.8 µM (active)
COc1ccccc1CNC(=O)C(=O)NCC(c1cccs1)S(=O)(=O)c1cccs1 (stereo unspecified),-28.5,
N#C/C=C/N1CCN(Cc2ccc3c(c2)OCO3)CC1,-8.21,
Cc1cc2ccccc2n1CCNC(=O)c1ccc(F)cc1,23.9,

SMILES,"activity change, negative = inhibition [%]",Potency
Cn1nccc1C(=O)NCC1CCC2(CCN(Cc3c(O)ccc4ccccc34)CC2)O1 (stereo unspecified),29.3,
O=C(CSc1ncc(CO)n1Cc1ccc(F)cc1)NCc1ccco1,-18.2,
CCCCn1c(SCC(=O)N2CCCC2=O)nc2cc(S(N)(=O)=O)ccc21,-13,
COc1ccccc1CN(C)c1nnnn1-c1ccccc1,-2.75,
CCOC(=O)c1c(C)[nH]c(C)c1C(=O)COC(=O)/C=C/c1cccc([N+](=O)[O-])c1,-27.2,
O=C(Cn1nnc(-c2ccccc2)n1)NC(=O)NC1CCCC1,-9.99,
Cc1ccc(NC(=O)CN2c3ccccc3S(=O)(=O)c3ccccc32)cc1F,-15.4,
O=C(O)CCc1cccnc1,-16.2,
Cc1cc(C)c2oc(C(=O)Nc3ccc(S(=O)(=O)N4CCCCCC4)cc3)cc(=O)c2c1,-5.36,
Cc1c(C(=O)NCC2CCCN(C)C2)cnn1-c1nccc(-c2ccco2)n1 (stereo unspecified),-4.89,
COc1ccc(OCc2ccc(-c3nc(C#N)c(N4CCN(c5ccccc5)CC4)o3)o2)cc1,-19.7,
Cc1cc(C)cc(NS(=O)(=O)c2cc3c(cc2C)NC(=O)CO3)c1,131,
COc1ccc(CNc2ncncc2-c2ccccc2OC)c(OC)c1,-28,
O=c1c(O)c(Br)ccc2c(Br)c(O)c(O)c(O)c12,-10,
CCOC(=O)C1CCCN(C(=O)c2cncc(Br)c2)C1 (stereo unspecified),-6.75,
COC(C[C@@H]1O[C@@H]1C(=O)[C@H](C)OCc1ccccc1)OC,-10.1,
CCOC(=O)[C@]12Cc3ccccc3[C@H]1N(C1CCCCC1)C(=O)c1cc(OC)ccc12,,10 µM (active)
CCc1nc(-c2cc(S(=O)(=O)N3CCN(c4ccc(OC)cc4)CC3)ccc2OC)no1,2.16,
O=C(c1csnn1)N1CCC[C@@]2(CCN(c3cccc(-c4ccccc4)c3)C2)C1,-16.6,
c1ccc2c(Nc3ccncc3)nc(-c3ccc4c(c3)OCO4)nc2c1,-9.03,
CCCc1ccc(-c2c(C)sc(NC(=O)c3ccnn3C)c2C#N)cc1,,15.8 µM (active)
CN1CCCCCC1C(=O)NCCN1Cc2ccccc2OC(c2ccsc2)C1 (stereo unspecified),0.0789,
CCc1nc2c(OCc3cccc(OC)c3)cccn2c1N(C)C(=O)C(C)C,-16.8,
CCOC(=O)CSc1nc2ccc(C)cc2n2cnnc12,18.6,
COc1ccccc1N1CCN(C2C(=O)c3ccccc3N2C(C)=O)CC1 (stereo unspecified),-8.94,
